Screening results (PubChem BioAssay)
ClpP mod – qHTS Assay for Activators of ClpP; purified B. subtilis ClpP, FRET peptide cleavage, 20 min; Potency, µM (titrated, usually from 57.5 µM), for inactives: top-dose activity change, negative = active; 340,000 tested, 1.9% active; AID 651965, 2013; active = well fitted falling curve with a large enough effect; inconclusive = small, poorly fitted or top-dose-only effect; inactive = no such curve, though single readings can be large or run the other way; also: the source files actives as falling curves though it sought activators and does not explain the sign; nearly all actives have a fitted effect of over 65% in size
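Buffer: 100 mM Tris/HCl pH8, 100 mM KCl, 0.05% low protease BSA, 2.5% glycerol, 0.01% Tween-20. ClpP 10 microg/mL final; 20 min RT; delta FRET normalized to ADEP and DMSO controls.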
GALK inh – blocks human galactokinase activity | P51570 | Purified GALK, Kinase-Glo residual ATP luminescence | Potency, µM (doses to about 57.5 µM), inactives show top-dose activity change, negative = inhibition, hits mostly inhibitors | 270,000 tested, 0.007% active; also: % is scaled to controls: 0 for no effect and ±100 for the full control effect
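Kinase-Glo Plus luminescence measured ATP left after a 1 h room-temperature reaction. The reaction used 5 nM GALK, 100 uM galactose and 35 uM ATP at pH 8.0 (20 mM HEPES, 5 mM MgCl2, 60 mM NaCl, 1 mM DTT, 0.01% BSA).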
USP2a inh – blocks human ubiquitin-specific protease USP2a; O75604; USP2 core, Ub-CHOP2 coupled fluorogenic reporter, 485/531; Potency, µM (highest dose often 38.3 µM), for the others: top-dose activity change, negative = inhibition, usual class: inhibitors; 330,000 tested, 0.01% active;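 also: plate controls were DMSO wells for no effect and full inhibition by NEM control for full effect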
Target sequence (O75604 whole entry, looked up): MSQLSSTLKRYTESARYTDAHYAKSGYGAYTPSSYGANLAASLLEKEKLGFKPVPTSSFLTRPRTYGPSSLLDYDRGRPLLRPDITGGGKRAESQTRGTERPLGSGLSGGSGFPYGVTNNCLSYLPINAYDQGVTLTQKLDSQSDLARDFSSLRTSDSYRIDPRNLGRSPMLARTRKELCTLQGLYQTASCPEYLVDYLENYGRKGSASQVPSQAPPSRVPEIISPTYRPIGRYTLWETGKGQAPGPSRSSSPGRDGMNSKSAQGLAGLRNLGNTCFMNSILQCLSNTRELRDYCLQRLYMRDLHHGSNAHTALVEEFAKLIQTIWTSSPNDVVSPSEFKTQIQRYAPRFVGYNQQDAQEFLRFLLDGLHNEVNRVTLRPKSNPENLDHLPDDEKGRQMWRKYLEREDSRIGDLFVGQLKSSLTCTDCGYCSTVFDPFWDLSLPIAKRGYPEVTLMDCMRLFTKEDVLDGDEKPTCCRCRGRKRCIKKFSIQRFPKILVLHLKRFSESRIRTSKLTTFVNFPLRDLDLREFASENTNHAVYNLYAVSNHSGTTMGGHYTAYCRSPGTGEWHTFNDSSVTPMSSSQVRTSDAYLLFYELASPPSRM
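USP2 core (10nM final) preincubated 30min RT with compound in 20mM Tris-HCl pH 8.0, 2mM CaCl2, 2mM beta-mercaptoethanol, 0.05% CHAPS; 25nM Ub-CHOP2 plus 25nM reporter substrate added, fluorescence (Ex485/Em531) read after 60min.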
Eya2 phos inh – blocks the phosphatase activity of human Eya2. recombinant Eya2, OMFP fluorescence dephosphorylation (OMFP is methylfluorescein phosphate). Potency, µM (top dose mostly 76.9 µM), for the others: at the top dose activity, negative = inhibition, actives largely listed as inhibitors. 330,000 tested, 0.006% active; also: % is scaled to controls: 0 for no effect and ±100 for the full control effect
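Eya2 (0.2 uM) preincubated 10 min at ambient with compound, then OMFP substrate added at 50 uM; 10 min reaction in 50 mM HEPES pH 7.5, 50 mM NaCl, 5 uM MgCl2, 0.05% BSA, 1 mM DTT. Fluorescence read at Ex 485/Em 525 nm.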
The depositor's hits bear a star. This excerpt belongs to a sample that is enriched for hits. Unless noted, calls follow the shape of the dose curve; as a rule, active = well fitted inhibition curve with a large enough effect; inconclusive = small, poorly fitted or top-dose-only effect, or effect the other way; inactive = flat fitted curve, though single readings scatter. Potency is read from the fitted curve at half-maximal effect.

How did CCCOC(=O)c1c(NC(=O)C2c3ccccc3Oc3ccccc32)sc2c1CCCC2 do in these assays?
ClpP mod: 13µM*

What do the screens show for `Cc1ccc(-c2cc(-c3nnc(SCC(=O)N(C)CCC#N)n3N)c3ccccc3n2)cc1`?
ClpP mod: 16µM*; GALK inh: 4%; USP2a inh: -1%; Eya2 phos inh: -6%

Results for CCOC(=O)Cc1cc(=O)n2[nH]c(-c3ccccc3)cc2n1 ?
ClpP mod: 28µM*; GALK inh: 2%; USP2a inh: -3%; Eya2 phos inh: 2%

What do the screens show for `COc1ccc(OCc2cc(C(=O)NCCc3ccccc3)no2)c(Cl)c1`?
ClpP mod: 0%; GALK inh: 0%; USP2a inh: 3%; Eya2 phos inh: 2%

How did CCOC(=O)C1=C(N)n2c(s/c(=C\c3ccncc3)c2=O)=C(C(=O)OCC)C1c1ccncc1 (stereo not given) do in these assays?
GALK inh: -1%; USP2a inh: 6%; Eya2 phos inh: 4%

What do the screens show for `Cn1nc(N)c2c(-c3ccc(Cl)cc3)c(C#N)c(N)nc21`?
ClpP mod: 1%; GALK inh: 2%; USP2a inh: -1%; Eya2 phos inh: 5%

How did CC(C)Cn1cc(C(=O)N2CCC(C)CC2)c2c3ccccc3n(C)c2c1=O do in these assays?
GALK inh: -1%; USP2a inh: -6%; Eya2 phos inh: -2%

How did COc1cccc2sc(NNC(=O)C3COc4ccccc4O3)nc12 (stereo not given) do in these assays?
GALK inh: 0%; USP2a inh: 3%; Eya2 phos inh: 1%

What do the screens show for `COc1cc(C2Nc3ccccc3C(=O)N2c2ccccc2)ccc1O` (stereo not given)?
ClpP mod: inconclusive; GALK inh: -1%; USP2a inh: -5%; Eya2 phos inh: -4%

How did c1ccc2c3c([nH]c2c1)CCCC3 do in these assays?
ClpP mod: -13%

How did Cc1cc(OCC(=O)N2CCOCC2)cc2oc(=O)c3ccccc3c12 do in these assays?
ClpP mod: 7.1µM*; GALK inh: 0%; USP2a inh: 0%; Eya2 phos inh: 6%

How did O=C(O)c1ccc(COc2ccc3c4c(c(=O)oc3c2)CCC4)o1 do in these assays?
ClpP mod: 2.5µM*; GALK inh: -2%; USP2a inh: 1%; Eya2 phos inh: 20%

How did COc1ccc2nc3oc(C(=O)N4CC(C)CC(C)C4)cc3cc2c1 (stereo not given) do in these assays?
ClpP mod: 4%; GALK inh: 4%; USP2a inh: 1%; Eya2 phos inh: -1%

Results for CC(C)CCc1c(O)nc(SCC(C)C)[nH]c1=O ?
ClpP mod: 32µM*; GALK inh: 0%; USP2a inh: 3%; Eya2 phos inh: 1%

How did O=C(CN1CCCc2ccccc21)N/N=C/c1ccccc1O do in these assays?
ClpP mod: 28µM*; GALK inh: 0%; USP2a inh: 2%; Eya2 phos inh: -14%

Results for O=C1NC[C@H](CCCCN2CCN(Cc3ccccc3)C(=O)C2=O)N(CCc2ccccc2)C1=O ?
ClpP mod: -1%

How did Cc1ccc(Nc2nc(-c3ccc(S(=O)(=O)N4CCOCC4)cc3)cs2)cc1 do in these assays?
ClpP mod: 13µM*

How did Oc1ccc(-c2c(C3=CCCCC3)sc3ccccc23)cc1 do in these assays?
ClpP mod: 0%; USP2a inh: 0%; Eya2 phos inh: -2%

How did Cc1cc(Cn2nnc3ccccc32)c(O)c(C(C)(C)C)c1 do in these assays?
ClpP mod: -5%; USP2a inh: -5%; Eya2 phos inh: -4%

How did CC(C)CCNC(=O)c1cn(CC(C)C)c(=O)c2c1c1ccccc1n2C do in these assays?
ClpP mod: inconclusive; GALK inh: -2%; USP2a inh: 0%; Eya2 phos inh: -1%

Results for COc1ccc(-c2cc(C(F)(F)F)nc(SCC(=O)Nc3cc(C)on3)n2)cc1OC ?
ClpP mod: 13µM*; GALK inh: 3%; USP2a inh: 1%; Eya2 phos inh: 2%

Results for COc1ccc(OC)c(NC(=O)C23CC4CC(C2)CC(n2cnc(Br)n2)(C4)C3)c1 ?
ClpP mod: -2%; GALK inh: -4%; USP2a inh: -2%; Eya2 phos inh: 4%

Results for COc1cc(/C=C2\SC(N3CCC(C)CC3)=NC2=O)ccc1O ?
ClpP mod: 14µM*; GALK inh: -2%; USP2a inh: 9%; Eya2 phos inh: -18%

How did COc1ccc(C(=O)OCC(=O)c2c[nH]c3ccccc23)c(OC)c1 do in these assays?
ClpP mod: 1%; USP2a inh: inconclusive; Eya2 phos inh: -4%

What do the screens show for `C#CCSc1nnnn1-c1ccc(Br)c(C)c1`?
GALK inh: 2%; USP2a inh: 4%; Eya2 phos inh: -23%

What do the screens show for `COc1ccc(CCNC(=O)c2cc(Cl)nc3ccccc23)cc1`?
ClpP mod: -7%; GALK inh: -7%; USP2a inh: 2%; Eya2 phos inh: 0%

What do the screens show for `O=C(CCS(=O)(=O)c1nc(-c2cccs2)cc(C(F)(F)F)n1)Nc1cccc(O)c1`?
ClpP mod: 4%

Results for COc1c(N)c2ccccc2[nH]c1=O ?
ClpP mod: 32µM*; GALK inh: 0%; USP2a inh: -1%; Eya2 phos inh: -16%

How did O=C(NCc1ccccc1)N(Cc1nc2ccccc2c(=O)[nH]1)C1CCCC1 do in these assays?
ClpP mod: 14µM*; GALK inh: 1%; USP2a inh: 0%; Eya2 phos inh: 0%

Results for COC(=O)c1coc(-c2ccc(C)cc2)c1C(=O)OC ?
ClpP mod: -12%; GALK inh: 1%; USP2a inh: -1%; Eya2 phos inh: 4%

Results for C=C(C)COc1ccc2c(CC)cc(=O)oc2c1 ?
ClpP mod: 4%; GALK inh: 1%; USP2a inh: 4%; Eya2 phos inh: -9%

How did CCn1ncc(/C=N\NC(=O)c2ccc3c(c2)c(C)c(C)n3Cc2ccccc2)c1C do in these assays?
ClpP mod: inconclusive; GALK inh: -3%; USP2a inh: -10%; Eya2 phos inh: -17%

What do the screens show for `Cc1cc(C)c2c(n1)nn1c(C)c(CCC(=O)Nc3ccc(C)c(Cl)c3)c(C)nc21`?
ClpP mod: -23%

How did COCCn1nnnc1C(C(C)C)N(Cc1cccnc1)Cc1cc2cc(OC)ccc2[nH]c1=O (stereo not given) do in these assays?
ClpP mod: 25µM*; GALK inh: -1%; USP2a inh: 0%; Eya2 phos inh: 2%

How did COC(=O)C1=C(C)NC2=C(C(=O)CC(C)(C)C2)C1c1ccsc1 (stereo not given) do in these assays?
ClpP mod: 28µM*; GALK inh: -4%; USP2a inh: 1%; Eya2 phos inh: -3%

How did COc1ccc(-c2cc(C(F)(F)F)nc(SCC(=O)NCc3cccs3)n2)cc1OC do in these assays?
ClpP mod: 25µM*; GALK inh: 0%; USP2a inh: 0%; Eya2 phos inh: -1%
